Source: PubChem BioAssay
Calls of active or inactive are those of the source.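 Rule for the calls, unless noted: active = viability loss from added drug above about 55%, and viability with drug at most 40%, in both replicates (limit read from the data, passing the limit was not always enough); inconclusive = both conditions met in only one replicate; inactive = neither replicate meets both conditions.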

Legend:
[1] = SK-BR-3 cell growth inhibitors, pilot screen, 24 h, human (AID 572;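 active = viability at or below 10% of carrier control in both of two separate runs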;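 note: compound exposure lasted between 18 and 24 h rather than exactly 24 h; 100% = carrier-treated control wells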); conditions: SK-BR-3 viability, CellTiter-Glo luminescence, at 10 µM, stronger effect = lower value
[2] = reversal of MRP1-mediated doxorubicin resistance, pilot screen, H69AR cells, doxorubicin co-treatment (AID 601); conditions: CellTiter-Glo, 72 h, at 10 µM; for differential viability (reversal): stronger effect = higher value
[3] = 384-well plate pilot, post-Golgi transport modulator project, inhibition of yeast transport mutant growth (AID 636; in the data active = inhibition above about 31%); conditions: absorbance 615 nm, about 18 h, stronger effect = higher value
[4] = growth suppression of yeast trafficking mutant, preliminary HTS, modulators of trafficking downstream of Golgi apparatus project, 1536-format plate, OD 615 nm (AID 637; in the data active = inhibition above about 30%); conditions: yeast transport mutant growth, absorbance 615 nm, 18 h; stronger effect = higher value
[5] = growth inhibitors of H69AR lung tumor, primary screen, human, duplicate replicates (AID 580;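 active = viability at or under a set limit in both replicates, limit being median viability minus 3 SD, cut at about 48% in these data, passing the limit was not always enough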;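 note: 100% = mean luminescence of untreated wells and 0% = no signal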); conditions: H69AR lung tumor cells viability, ATP luminescence, 72 h; at 10 µM; stronger effect = lower value
[6] = H69AR cells + 2 uM doxorubicin, measured here: viability with 2 uM doxorubicin, stronger effect = lower value
[7] = H69AR cells, compound alone cytotoxicity

With `C=C(CC)C(=O)c1ccc(OCC(=O)O)c(Cl)c1Cl` the viability [1] was 86% (inactive), the differential viability (reversal) ([2]; H69AR cells + 2 uM doxorubicin) was 0.86% (inactive) and the viability [2, 6] was 48.5%. For the same compound, the viability [2, 7] was 49.4%, the inhibition [3] was -2.47% (inactive) and the inhibition [4] was -0.5% (inactive).
With `COc1cc2nc(N3CCN(C(=O)C4COc5ccccc5O4)CC3)nc(N)c2cc1OC` (configuration not stated) the viability [1] was 59% (inactive), the differential viability (reversal) ([2]; H69AR cells + 2 uM doxorubicin) was -15.4% (inactive) and the viability [2, 6] was 23.7%. For the same compound, the viability [2, 7] was 8.23%, the inhibition [3] was -0.65% (inactive) and the inhibition [4] was 6.83% (inactive).
In the case of `O=C(CCCN1CCC(O)(c2ccc(Cl)cc2)CC1)c1ccc(F)cc1`, the viability [1] is reported as 79% (inactive), the viability [5] is reported as 84% (inactive) and the differential viability (reversal) ([2]; H69AR cells + 2 uM doxorubicin) is reported as 3.11% (inactive). The viability [2, 6] was 80.9%, the viability [2, 7] was 84% and the inhibition [3] was 2.34% (inactive). The inhibition [4] was -3.17% (inactive).
With `COC(=O)Nc1nc2ccc(Sc3ccccc3)cc2[nH]1` the viability [1] was 90% (inactive), the differential viability (reversal) ([2]; H69AR cells + 2 uM doxorubicin) was -13.4% (inactive) and the viability [2, 6] was 25.1%. The viability [2, 7] was 11.7%, the inhibition [3] was 3.25% (inactive) and the inhibition [4] was 25.2% (inactive).
For `COc1ccccc1NC(=O)c1oc2ccccc2c1NC(=O)c1cc(OC)c(OC)c(OC)c1`, the viability [1] was 56.5% (inactive), the viability [5] was 16.9% (active) and the differential viability (reversal) ([2]; H69AR cells + 2 uM doxorubicin) was -18.4% (inactive). For the same compound, the viability [2, 6] was 35.3%, the viability [2, 7] was 16.9% and the inhibition [3] was -3.33% (inactive). For the same compound, the inhibition [4] was -2.1% (inactive).
In the case of `Oc1ccc(/C=C/c2cc(O)cc(O)c2)cc1`, the viability [1] is reported as 115% (inactive), the viability [5] is reported as 76.9% (inactive) and the differential viability (reversal) ([2]; H69AR cells + 2 uM doxorubicin) is reported as -11.7% (inactive). For the same compound, the viability [2, 6] was 88.6%, the viability [2, 7] was 76.9% and the inhibition [3] was 0.13% (inactive). The inhibition [4] was -5.17% (inactive).
In the case of `Clc1ccc(C2=Nn3c(nnc3-c3n[nH]c4c3CCC4)SC2)cc1Cl`, the viability [1] is reported as 102% (inactive), the viability [5] is reported as 9% (active) and the differential viability (reversal) ([2]; H69AR cells + 2 uM doxorubicin) is reported as -12.1% (inactive). For the same compound, the viability [2, 6] was 21.1%, the viability [2, 7] was 9% and the inhibition [3] was -6.58% (inactive). For the same compound, the inhibition [4] was 6.77% (inactive).
In the case of `O=C(O)c1ccc2c3c(ncnc13)-c1ccccc1C2=O`, the viability [1] is reported as 60.5% (inactive), the viability [5] is reported as 80.3% (inactive) and the differential viability (reversal) ([2]; H69AR cells + 2 uM doxorubicin) is reported as -19.5% (inactive). For the same compound, the viability [2, 6] was 99.8%, the viability [2, 7] was 80.3% and the inhibition [3] was 5.51% (inactive). For the same compound, the inhibition [4] was 1.67% (inactive).
In the case of `CCCCC[C@H](O)/C=C/[C@H]1C=CC(=O)[C@@H]1C/C=C\CCCC(=O)O`, the viability [1] is reported as 111% (inactive), the viability [5] is reported as 67.4% (inactive) and the differential viability (reversal) ([2]; H69AR cells + 2 uM doxorubicin) is reported as 9.76% (inactive). The viability [2, 6] was 57.6%, the viability [2, 7] was 67.4% and the inhibition [3] was -2.99% (inactive). The inhibition [4] was -0.5% (inactive).
With `CN1CCN(C2=Nc3cc(Cl)ccc3Nc3ccccc32)CC1` the viability [1] was 94% (inactive), the viability [5] was 68% (inactive) and the differential viability (reversal) ([2]; H69AR cells + 2 uM doxorubicin) was 17% (inactive). For the same compound, the viability [2, 6] was 51%, the viability [2, 7] was 68% and the inhibition [3] was 1.82% (inactive). The inhibition [4] was 3.67% (inactive).
